Results filed as inconclusive are left out. Active and inactive are the calls of the source. Calls come from the whole dose curve.
Experiments:
[1] = molecular target: Acetylcholinesterase (Homo sapiens) (UniProt P22303); test: Acetylcholinesterase (AChE) small molecule antagonists: colormetric cell-based qHTS assay (AID 1347395); note: nearly all actives have a fitted effect of over 30% in size
Outline: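 After overnight attachment at 37 C, SH-SY5Y cells get 30 min compound exposure; detection cocktail (acetylthiocholine, DTNB) then incubates 90 min at 37 C, and absorbance reflects AChE-generated thiocholine.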

[2] = molecular target: Acetylcholinesterase (Homo sapiens) (UniProt P22303); test: Acetylcholinesterase (AChE) small molecule antagonists: enzyme-based qHTS assay (AID 1347397); conditions: Potency: AChE enzyme activity inhibition; outcome: AChE enzyme activity inhibition; note: nearly all actives have a fitted effect of over 55% in size
Outline: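 Absorbance-based detection of thiocholine with DTNB served as the read-out. Recombinant human AChE was exposed to compound for 30 min at RT before a 10 min RT incubation with acetylthiocholine.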

[3] = molecular target: Acetylcholinesterase (Homo sapiens) (UniProt P22303); test: Acetylcholinesterase (AChE) small molecule antagonists: fluorescence cell-based qHTS assay (AID 1347398); conditions: Potency: AChE activity; outcome: AChE activity; note: nearly all actives have a fitted effect of over 50% in size
Outline: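 Fluorimetric cell-based assay: intact SH-SY5Y cells, 30 min compound preincubation at 37 C, acetylthiocholine substrate with thiol probe Thiolite Green, 40 min RT development, fluorescence 490/520 nm.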

[4] = molecular target: Acetylcholinesterase (Homo sapiens) (UniProt P22303); test: Acetylcholinesterase (AChE) small molecule antagonists: enzyme-based qHTS assay with human liver microsomes (AID 1347399); conditions: Potency: qHTS inhibition; outcome: qHTS inhibition; note: nearly all actives have a fitted effect of over 60% in size
Outline: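 Recombinant human AChE (50 mU/mL in the enzyme mix) and human liver microsomes (0.25 mg/mL final) were preincubated with compound and NADPH (0.25 mg/mL final) for 30 min at 37 C. Acetylthiocholine/DTNB was then added; thiocholine was read colorimetrically after 10 min at room temperature.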
% is set by controls: 0 for no effect and ±100 for the full control effect.

Chain of Acetylcholinesterase (Homo sapiens) (P22303 whole entry, looked up): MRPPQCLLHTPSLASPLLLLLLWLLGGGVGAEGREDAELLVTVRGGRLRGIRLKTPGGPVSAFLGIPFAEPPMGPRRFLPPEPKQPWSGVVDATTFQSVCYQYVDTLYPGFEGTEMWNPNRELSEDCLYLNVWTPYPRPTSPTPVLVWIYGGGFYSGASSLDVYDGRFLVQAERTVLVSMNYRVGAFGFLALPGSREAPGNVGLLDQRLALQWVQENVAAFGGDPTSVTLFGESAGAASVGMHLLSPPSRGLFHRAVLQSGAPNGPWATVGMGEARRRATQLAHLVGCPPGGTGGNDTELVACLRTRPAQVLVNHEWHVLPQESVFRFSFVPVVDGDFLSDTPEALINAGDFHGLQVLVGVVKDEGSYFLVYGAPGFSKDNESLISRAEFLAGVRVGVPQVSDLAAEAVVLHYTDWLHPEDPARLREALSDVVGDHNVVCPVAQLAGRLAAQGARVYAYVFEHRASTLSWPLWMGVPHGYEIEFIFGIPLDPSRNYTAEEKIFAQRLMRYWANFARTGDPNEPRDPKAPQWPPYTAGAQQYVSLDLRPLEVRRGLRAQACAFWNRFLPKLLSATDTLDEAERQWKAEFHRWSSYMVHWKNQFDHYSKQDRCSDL

Oc1ccc2c(c1)Cc1ccccc1-2
inactive: Potency [1] | Potency [2] | Potency [3] | Potency [4]

CNCC(O)c1ccc(O)c(O)c1 (stereo not given)
inactive: outcome [1] | outcome [2] | outcome [3] | outcome [4]

C=CCCCCCCCCC(=O)OCCCC
inactive: Potency [1] | Potency [2] | Potency [3] | Potency [4]

COc1c2occc2c(OC)c2c(=O)cc(C)oc12
inactive: Potency [1] | Potency [2] | Potency [3] | Potency [4]

CC(=O)Nc1ncc([N+](=O)[O-])s1
inactive: Potency [1] | Potency [2] | Potency [3] | Potency [4]

CC(=O)SC[C@@H](Cc1ccccc1)C(=O)NCC(=O)OCc1ccccc1
inactive: Potency [1] | Potency [2] | Potency [3] | Potency [4]

O=S1(=O)CCCC1
inactive: Potency [1] | Potency [2] | Potency [3] | Potency [4]

COC(=O)c1cc(C(=O)OC)cc(S(=O)(=O)O)c1
inactive: Potency [1] | Potency [2] | Potency [3] | Potency [4]

O=C(O)[C@@H]1CSCN1
inactive: Potency [1] | Potency [2] | Potency [3] | Potency [4]

Cn1cc(C(=O)[C@@H]2CCc3nc[nH]c3C2)c2ccccc21
inactive: Potency [1] | Potency [2] | Potency [3] | Potency [4]

NCCCN1CCOCC1
inactive: Potency [1] | Potency [2] | Potency [3] | Potency [4]

CN1CCC(=C2c3ccccc3Sc3ccccc32)CC1
inactive: Potency [1] | Potency [2] | Potency [3] | Potency [4]

CCCCCCCCCCCCC1CO1 (stereo not given)
inactive: Potency [1] | Potency [2] | Potency [3] | Potency [4]

CCCCC(CC)COC(=O)c1ccccc1O (stereo not given)
inactive: Potency [1] | Potency [2] | Potency [3] | Potency [4]

CC(C)=CCOc1ccc(/C=C/C(=O)c2ccc(OCC=C(C)C)cc2OCC(=O)O)cc1
inactive: Potency [1] | Potency [2] | Potency [3] | Potency [4]

CCCCCCC(O)CO (stereo not given)
inactive: Potency [1] | Potency [2] | Potency [3] | Potency [4]

C=CCOC(=O)COCCC(C)C
inactive: Potency [1] | Potency [2] | Potency [3] | Potency [4]

CCCCCCCC[Si](OCC)(OCC)OCC
inactive: Potency [1] | Potency [2] | Potency [3] | Potency [4]

SCCCCCCCCS
inactive: Potency [1] | Potency [2] | Potency [3] | Potency [4]

Clc1ccccc1-c1nc(-c2ccncc2)no1
inactive: Potency [1] | Potency [2] | Potency [3] | Potency [4]

CC(C)[N+](C)(C)CC(O)COc1cccc2ccccc12 (stereo not given)
inactive: Potency [1] | Potency [2] | Potency [3] | Potency [4]

Cc1ccc(Nc2ccc(O)c3c2C(=O)c2ccccc2C3=O)cc1
inactive: Potency [1] | Potency [2] | Potency [3] | Potency [4]

O=C(Oc1cccc2cccnc12)c1ccccc1
inactive: Potency [1] | Potency [2] | Potency [3] | Potency [4]

C=CCOCC(O)CS(=O)(=O)O (stereo not given)
inactive: Potency [1] | Potency [2] | Potency [3] | Potency [4]

FC(F)(F)C(F)(F)C(F)(F)C(F)(F)C(F)(F)C(F)(F)CCI
inactive: Potency [1] | Potency [2] | Potency [3] | Potency [4]

COC(=O)C1=C(C)NC(C)=C(C(=O)OC(C)C)C1c1cccc2nonc12 (stereo not given)
inactive: Potency [1] | Potency [2] | Potency [3] | Potency [4]

O=C1OC(=O)c2cc(Oc3ccc4c(c3)C(=O)OC4=O)ccc21
inactive: Potency [1] | Potency [2] | Potency [3] | Potency [4]

CCCCCCCCCCCC(=O)OCC
inactive: Potency [1] | Potency [2] | Potency [3] | Potency [4]

CC1(C)CC(N)CC(C)(C)N1
inactive: Potency [1] | Potency [2] | Potency [3] | Potency [4]

C=C(C)c1ccccc1
inactive: Potency [1] | Potency [2] | Potency [3] | Potency [4]

CCCCCCC#CC(=O)OC
inactive: Potency [1] | Potency [2] | Potency [3] | Potency [4]

O=C1C(O)=C(O)C(=O)C(O)=C1O
inactive: Potency [1] | Potency [2] | Potency [3] | Potency [4]

O=C(CS)OCCOC(=O)CS
inactive: Potency [1] | Potency [2] | Potency [3] | Potency [4]

Nc1cccc2c(=O)[nH][nH]c(=O)c12
inactive: Potency [1] | Potency [2] | Potency [3] | Potency [4]

CCc1cccc(C)c1
inactive: Potency [1] | Potency [2] | Potency [3] | Potency [4]

Cc1cccc(C)n1
inactive: Potency [1] | Potency [2] | Potency [3] | Potency [4]

SCCSCCS
inactive: Potency [1] | Potency [2] | Potency [3] | Potency [4]

CN(C)c1ccc(C=O)cc1
inactive: Potency [1] | Potency [2] | Potency [3] | Potency [4]

Nc1cnn([C@@H]2O[C@H](CO)[C@@H](O)[C@H]2O)c(=O)n1
inactive: Potency [1] | Potency [2] | Potency [3] | Potency [4]

C1CCCCCCCCCCC1
inactive: activity, negative = inhibition [1] -0.403% [at 23.6 µM] | activity change, negative = inhibition [2] 0.515% [at 23.6 µM] | activity change, negative = inhibition [3] 7.82% [at 23.8 µM] | activity change, negative = inhibition [4] -0.0559% [at 23.6 µM]

Source: PubChem BioAssay (Tox21)
